Results reported in PubChem BioAssay (NCI).
About 83,000 compounds went through this panel and 20% of them were active in at least one assay; those are over-represented in the sample as a whole.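 Single-dose data. Exposure time 48 hours. Values below 10 considered active.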 A number with no mark means an inactive call. Activity calls are given as the source filed them.

Assays:
Assay in all cases: NCI-60 one-dose screen, 48 h (100 = growth as untreated, 0 = no growth, -100 = all killed)
Settings in all cases: 10 µM unless noted
[1] = test system: DU-145 prostate
[2] = test system: K-562 leukemia
[3] = test system: MALME-3M melanoma
[4] = test system: MDA-MB-231 breast
[5] = test system: RXF 393 renal
[6] = test system: SF-268 CNS
[7] = test system: SF-295 CNS
[8] = test system: SF-539 CNS
[9] = test system: UACC-257 melanoma
[10] = test system: M14 melanoma

Compound | growth [1] | growth [2] | growth [3] | growth [4] | growth [5] | growth [6] | growth [7] | growth [8] | growth [9] | growth [10]
CCCCCCCCCC[N+](C)(C)C | 34% | 22.3% | 24.8% | 14.3% | -42.3% (active) | 13.2% | 36.1% | 1.4% (active) | 66.3% | 6.8% (active)
Cc1nc(N)sc1C(=O)NCCO | 105% | 145% | -3.05% (active) | 101% | 106% | 98.6% | 108% | 105% | 110% | 112%
Nc1nc(-c2cccc(Br)c2)cc(-c2cc3ccccc3oc2=O)n1 | 111% | 104% | 123% | 104% | 110% | 100% | 131% | 110% | 106% | 103%
C=C[C@]1(C)C=C2C(=O)[C@@]3(O)OC[C@@]4(CCCC(C)(C)C43O)C2(O)C(O)C1 (stereo partly specified) | 60.2% | 17.1% | 5.18% (active) | 98.3% | 21.4% | 83.8% | 113% | 66.2% | – | 9.03% (active)
CCOC(=O)C(C)C(C)(O)c1ccccc1 (stereo unspecified) | 110% | 100% | 84.2% | 103% | 103% | 98.6% | 103% | 105% | – | 96.3%
OCCN1CCCN(CCCN2c3ccccc3Sc3ccc(C(F)(F)F)cc32)CC1 | 78.8% | 2.61% (active) | 44.5% | 64.9% | 47% | 64.9% | 31% | 67.2% | – | 7.54% (active)
CCCCCCCCCC[N+](C)(C)N | 111% | 71.6% | 95% | 101% | 81.8% | 98.6% | 98.4% | 89.1% | 94.7% | 105%
CC(=O)OC1/C=C\CC/C=C\C1 (stereo unspecified) | 113% | 110% | 108% | 111% | 110% | 107% | 97.3% | 93.1% | 108% | 104%
COc1ccc(C2CC(=O)c3c(O)cc(OC4OC(COC5OC(C)C(O)C(O)C5O)C(O)C(O)C4O)cc3O2)cc1O (stereo unspecified) | 136% | 167% | 96.1% | 111% | 111% | 112% | 87.8% | 98.7% | 95.5% | 98.7%
CC(=O)Nc1nc(C)c(C(=O)N/N=C/c2cccs2)s1 | 115% | 108% | 117% | 89.3% | 113% | 97% | 96.2% | 99.3% | 109% | 95.7%
Cc1ncc(C(=O)Nc2ccc(CN3CCN(C)CC3)c(C(F)(F)F)c2)cc1C#Cc1cnc(NC2CC2)c2ncccc12 | -83.1% (active) | -56.8% (active) | -88.5% (active) | -97.3% (active) | -90.6% (active) | -72.7% (active) | -91.8% (active) | -98.3% (active) | -65% (active) | -89.8% (active)
O=C(Cc1ccccc1[N+](=O)[O-])c1ccc2c(c1)OCO2 | 106% | 94.1% | 96.1% | 109% | 104% | 94.1% | 96.1% | 101% | 98.7% | 103%
O=C(Nc1cccc(Cn2c(=O)[nH]c3ccc(Oc4ncccn4)cc3c2=O)c1)c1cc(Cl)cc(Cl)c1 | 68% | 4.32% (active) | 30.5% | 39.3% | 31.9% | 69.1% | 64.6% | 11.8% | 68.4% | 73%
N#Cc1c(N)nc(Nc2nc3ccccc3[nH]2)nc1-c1ccc(Cl)cc1 | 123% | 92.3% | 125% | 106% | 114% | 101% | 112% | 111% | 109% | 103%
CC(C)CCCCCOC(=O)c1ccccc1SSc1ccccc1C(=O)OCCCCCC(C)C | 112% | 96.3% | 110% | 99.5% | 120% | 110% | 105% | 99.4% | 102% | 104%
O=C(C(=O)N1CCOCC1)c1ccc(O[C@H]2O[C@H](CO)[C@@H](O)[C@H](O)[C@@H]2O)cc1 | 122% | 106% | 102% | 98.4% | 103% | 123% | 107% | 99.2% | 107% | 98.8%
CCc1ccc(C(=Nc2ccc(N(C)C(=O)CN3CCN(C)CC3)cc2)c2c(O)[nH]c3ccc(C(=O)OC)cc23)cc1 | -11.5% (active) | -60.7% (active) | -91.8% (active) | -71% (active) | -96.8% (active) | -69.9% (active) | -88% (active) | -98.5% (active) | -67.4% (active) | -86.7% (active)
Cc1ccc(C(=O)Nc2ccc(CN3CCN(C)CC3)c(C(F)(F)F)c2)cc1C#Cc1cnc(N)c2ccc(F)cc12 | -91.7% (active) | -78.2% (active) | -88.4% (active) | -90.7% (active) | -90.8% (active) | -75.2% (active) | -76.9% (active) | -92.5% (active) | -60.9% (active) | -83.1% (active)
Br/C(=N\Nc1nn[nH]n1)c1ccccc1 | 119% | 110% | 104% | 96.4% | 96.3% | 114% | 101% | 96.7% | – | 99%
Cc1ccc(OCCn2ccc(=O)n(CCOc3ccc(Cl)cc3C(=O)c3cc(C)cc(C)c3)c2=O)cc1 | 73.3% | 13.2% | 51.9% | 46.8% | 41.5% | 49.7% | 51.1% | 53.7% | 64.3% | 24.7%
CC(O)CN(CC(C)O)N(CC(C)O)CC(C)O (stereo unspecified) | 111% | 108% | 108% | 105% | 105% | 110% | 101% | 105% | 90.5% | 100%
CCOC(=O)c1sc(NS(=O)(=O)c2ccccc2)nc1C | 145% | 144% | 120% | 107% | 114% | 114% | 133% | 101% | 110% | 107%
CNCCCNCCCCNCCCN1C(=O)c2ccc3c4c(ccc(c24)C1=O)C(=O)N(CCCNCc1ccccc1OC)C3=O | 29.1% | 20.2% | -26.1% (active) | 47.3% | 20.1% | 17.7% | 22.1% | 21.7% | 29.2% | 24%
O=C1Nc2ccccc2/C1=C/c1cn(CC(O)Cn2cc(/C=C3\C(=O)Nc4ccccc43)c3ccccc32)c2ccccc12 (stereo unspecified) | -90.5% (active) | -16.7% (active) | -76.1% (active) | -79.9% (active) | -90.8% (active) | -62% (active) | -84.7% (active) | -77.7% (active) | -50.9% (active) | -81.4% (active)
CCCCCCCCC/C(=N\NC(=O)c1ccncc1)c1ccc(O)c(O)c1O | 27.8% | 15.1% | 35.4% | 47.9% | 19.2% | 17.6% | 16.3% | 7.62% (active) | 8.98% (active) | 8.78% (active)
COC(=O)c1cc(O)c2cc3c(cc2c1-c1cc(OC)c(OC)c(OC)c1)OCO3 | 40.6% | 15.4% | 48.3% | 40.2% | -31.3% (active) | 47.8% | 26.3% | 13.3% | 60.1% | 19%
O=C(/C=C\c1ccc(NCc2ccc(C(=O)O)cc2)cc1)CCl | 112% | 9.08% (active) | 88.8% | 91.4% | 65.2% | 74% | 96.4% | 95% | 85.6% | 90.7%
Nc1ccc(N=Nc2ccccc2)c2cc(S(=O)(=O)O)ccc12 | 110% | 104% | 107% | 109% | 97.2% | 98.8% | 103% | 101% | 97% | 103%
